# Bioassay records as filed in PubChem.
# Dicer processing: inhibitors of Dicer pre-microRNA processing, primary screen, biochemical, cat-ELCCA, chemiluminescence; cat-ELCCA pre-miR-21 Dicer processing; hits give high values; z-score at 25 µM; 47,000 tested, 6% active; in the data active = z-score above about 3, passing the limit was not always enough;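 note: plate controls were vehicle for no effect and no enzyme for full effect; higher signal means more uncleaved substrate so more Dicer inhibition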
# Target sequence (Q9UPY3 whole entry, looked up): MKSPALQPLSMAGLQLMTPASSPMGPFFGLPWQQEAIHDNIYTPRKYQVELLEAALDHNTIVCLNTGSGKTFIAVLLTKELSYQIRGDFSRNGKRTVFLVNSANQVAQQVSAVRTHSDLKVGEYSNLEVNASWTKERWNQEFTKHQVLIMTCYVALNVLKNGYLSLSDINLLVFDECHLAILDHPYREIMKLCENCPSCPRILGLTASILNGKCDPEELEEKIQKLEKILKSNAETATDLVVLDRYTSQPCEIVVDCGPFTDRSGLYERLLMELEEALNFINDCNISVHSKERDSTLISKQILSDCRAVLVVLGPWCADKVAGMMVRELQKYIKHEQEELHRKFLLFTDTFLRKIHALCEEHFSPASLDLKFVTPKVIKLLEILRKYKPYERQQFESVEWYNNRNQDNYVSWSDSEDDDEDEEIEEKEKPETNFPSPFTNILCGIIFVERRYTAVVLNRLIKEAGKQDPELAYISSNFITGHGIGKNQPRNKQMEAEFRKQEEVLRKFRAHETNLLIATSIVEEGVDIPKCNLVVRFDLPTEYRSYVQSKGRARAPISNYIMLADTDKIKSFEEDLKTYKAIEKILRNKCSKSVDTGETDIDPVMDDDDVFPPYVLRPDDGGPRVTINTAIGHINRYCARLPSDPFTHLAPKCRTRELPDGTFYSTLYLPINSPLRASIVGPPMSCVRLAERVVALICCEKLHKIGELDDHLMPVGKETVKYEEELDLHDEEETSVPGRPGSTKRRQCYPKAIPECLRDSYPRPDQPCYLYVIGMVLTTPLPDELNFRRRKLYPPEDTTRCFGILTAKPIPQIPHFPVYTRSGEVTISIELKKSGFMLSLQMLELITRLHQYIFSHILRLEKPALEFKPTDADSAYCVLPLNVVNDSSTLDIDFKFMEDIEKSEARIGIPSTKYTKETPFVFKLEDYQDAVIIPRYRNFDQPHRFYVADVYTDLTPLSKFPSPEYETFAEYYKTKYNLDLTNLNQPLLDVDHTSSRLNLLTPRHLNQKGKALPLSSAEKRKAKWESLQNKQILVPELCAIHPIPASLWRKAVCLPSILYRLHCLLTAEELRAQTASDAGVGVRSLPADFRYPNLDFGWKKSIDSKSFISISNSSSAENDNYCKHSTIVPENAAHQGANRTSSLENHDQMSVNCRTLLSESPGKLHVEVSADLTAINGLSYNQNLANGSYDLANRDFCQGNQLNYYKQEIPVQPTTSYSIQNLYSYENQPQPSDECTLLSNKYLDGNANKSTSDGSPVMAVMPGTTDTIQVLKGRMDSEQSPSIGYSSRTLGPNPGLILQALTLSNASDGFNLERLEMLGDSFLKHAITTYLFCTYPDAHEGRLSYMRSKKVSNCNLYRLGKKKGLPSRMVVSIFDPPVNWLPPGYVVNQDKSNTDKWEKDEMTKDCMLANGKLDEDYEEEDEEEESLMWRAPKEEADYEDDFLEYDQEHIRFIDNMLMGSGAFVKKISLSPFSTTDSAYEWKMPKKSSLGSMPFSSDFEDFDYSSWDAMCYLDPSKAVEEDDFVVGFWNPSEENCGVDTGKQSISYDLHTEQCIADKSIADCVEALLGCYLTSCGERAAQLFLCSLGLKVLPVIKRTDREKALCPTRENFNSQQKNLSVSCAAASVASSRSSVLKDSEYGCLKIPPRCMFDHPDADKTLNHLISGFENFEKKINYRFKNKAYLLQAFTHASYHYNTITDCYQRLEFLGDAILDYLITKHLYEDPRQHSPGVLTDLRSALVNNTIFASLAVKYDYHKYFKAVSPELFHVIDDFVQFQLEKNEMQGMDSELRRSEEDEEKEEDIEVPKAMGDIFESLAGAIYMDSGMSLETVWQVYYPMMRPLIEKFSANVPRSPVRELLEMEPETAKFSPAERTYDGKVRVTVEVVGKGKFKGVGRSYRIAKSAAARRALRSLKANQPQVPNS
# The depositor's hits bear a star. This excerpt belongs to a sample that is enriched for hits.
SMILES,Dicer processing
Cc1ccc(-c2nnc3c4ccccc4c(C)nn23)cc1S(=O)(=O)N1CCN(c2ccccc2)CC1,2.5
Cc1[nH]c2ccccc2c1C(=O)CSc1nnc(C2CCCCC2)n1C,1.4
CC1(C)Cc2c(sc3ncn4nc(-c5ccncc5)nc4c23)C(C)(C)N1,0.58
Nc1ccc2nc(-c3ccc(-c4nc5ccc(N)cc5[nH]4)cc3)[nH]c2c1,0.33
COc1ccc(OC)c(NC(=O)C(=O)NCC2CCCO2)c1 (stereo not given),-1.7
CC(C)n1c(CN2CCN(c3cccc(Cl)c3)CC2)nc2c1c(=O)n(C)c(=O)n2C,-0.29
O=S(=O)(Oc1ccccc1N1CCOCC1)c1ccc(-c2ccccn2)s1,0.6
CCCCSc1sc(C(=O)OCC)c2c1C(=O)CCC2,-2.2
COc1ccc(C(=O)CSc2nc(C)c(Oc3ccc(Cl)cc3)c(=O)[nH]2)cc1,0.31
CC(=O)Oc1ccc2oc(C)c(C(=O)OC(C)C)c2c1,0.44
CC(=O)Nc1c(Cl)c(Cl)c(Cl)c(Cl)c1Cl,-1.6
Clc1ccc(OCc2noc(-c3ccoc3)n2)c(Cl)c1,0.88
O=C(Oc1ccc2ccccc2c1C1SCCS1)c1ccc(Cl)cc1Cl,0.44
COc1cc(C2C3=C(CCCC3=O)NC3=C2C(=O)CCC3)ccc1O,0.63
Cc1ccc(-c2nc3n(n2)C(=O)CC(c2ccc4c(c2)OCO4)S3)cc1 (stereo not given),-0.11
O=[N+]([O-])c1cccnc1Oc1ccc(OCc2ccccc2)cc1,-1.6
COc1ccc(Cc2nc(S(=O)(=O)c3ccc(Cl)cc3)c(N3CCOCC3)o2)cc1,-8.6
O=C(Nc1cccc(O)c1)c1cc2n(n1)C(C(F)(F)F)CC(c1ccco1)N2 (stereo not given),3.3*
O=C(Oc1c(-c2ccccc2)c(=O)n2c3c(cccc13)CCC2)c1cccs1,-1
CSc1ccc([N+](=O)[O-])cc1C(=O)/C=C/N(C)C,6.2*
O=c1oc(-c2ccc(-c3ccccc3)cc2)nc2ccccc12,0.22
Cc1nc(NCCN(C)C)c2sc3nc4c(cc3c2n1)COC(C)(C)C4,-0.49
CCC(Sc1nnc2c3ccccc3n(C)c2n1)C(=O)NC(C)c1ccccc1 (stereo not given),1.1
COC(=O)C1=C(C)NC2=C(C(=O)CC(c3ccccc3)C2)C1c1ccccc1Br (stereo not given),7.6*
O=c1oc(-c2ccccc2Br)nc2ccccc12,4.6*
SMILES,Dicer processing
CC(C)OC(=O)c1cccc(C(=O)O)n1,1.6
CCn1ncc(Br)c1C(=O)Nc1ccc(N(C)C)cc1,0.96
COc1ccc(C2CC(=O)C=C(NC3Cc4ccccc4C3)C2)cc1 (stereo not given),0.29
COc1ccc(N2C(=O)CC(Sc3nc(C)c4ccccc4n3)C2=O)cc1 (stereo not given),1.7
Cc1ccc(S(=O)(=O)NCC(Sc2nnc3nc(C)cc(C)n23)c2ccccc2)cc1 (stereo not given),3.5*
CCc1nc(CN2CCN(c3ccc(F)cc3)CC2)c(C)[nH]1,-0.43
Cc1cc(C2(c3ccc(N)c(C)c3)CCCCC2)ccc1N,3.1*
O=c1oc(-c2ccc(Br)cc2)nc2ccccc12,3*
O=C(Oc1ccc2c(c1)oc(=O)c1ccccc12)c1ccccc1,2.3
Cc1ccc(S(=O)(=O)Nc2ccc(O)c(S(=O)(=O)c3ccc(C)cc3)c2)cc1,4*
Cc1ccn2cc(-c3ccccc3)nc2c1,0.32
Nc1nc(SCc2nc(-c3ccc(Cl)cc3)no2)n[nH]1,-0.25
Cc1ccc(OCCSc2nc(N)cc(N)n2)c(C(C)C)c1,4.9*
COC(=O)c1sc(N2C(=O)c3oc4ccccc4c(=O)c3C2c2ccc(C)cc2)nc1C (stereo not given),-0.77
CCO/C=C1/SC(=S)N(c2cc(OC)cc(C(F)(F)F)c2)C1=O,-2.2
CCOC(=O)c1c(NC(=O)C(C)Oc2ccc(OC)cc2)sc2c1CCC(C)C2 (stereo not given),2.7
COc1ccccc1C1Nc2ccccc2-c2nnc(SC)nc2O1 (stereo not given),-0.54
O=C(O)C(Cc1c[nH]c2ccccc12)N1C(=O)C2CCCCC2C1=O (stereo not given),-0.6
Cc1ccc(S(=O)(=O)N/N=C/c2nccs2)cc1,-1.2
CCOC(=O)C1=C(C)NC2=C(C(=O)CC(c3ccccc3)C2)C1c1ccc(O)c(OCC)c1 (stereo not given),0.02
O=C(NCCCO)C(=O)Nc1ccc(Br)cc1,0.04
O=C1OC(c2cccnc2Oc2ccc(Cl)cc2)=N/C1=C\c1ccc(Cl)cc1,-0.82
CCOc1ccccc1C1Nc2ccc(C)cc2-c2cc(C)nn21 (stereo not given),4.1*
CC(C)(C)OC(=O)NC(COCc1ccccc1)C(N)=O (stereo not given),-0.63
CC(=O)Nc1nc2ccc(Br)cc2s1,-3
SMILES,Dicer processing
Cc1ccc(S(=O)(=O)N2CCN(S(=O)(=O)c3ccc4ccccc4c3)CC2)cc1,3.4*
O=c1c(Cc2ccc(Cl)cc2)csc2ccccc12,0.19
O=C(O)c1cccc2c1NC(c1ccc(F)cc1)C1C3CCC(C3)C21 (stereo not given),-0.35
Cc1c(/C=C/c2ccnc(SCc3cccc(Cl)c3)n2)sc2ccccc12,0.01
CCC1CCCCN1Cc1c(C)[nH]c2ccc(Br)cc2c1=O (stereo not given),1.1
COC(=O)c1cc(S(=O)(=O)C(C)C)c(S(C)(=O)=O)s1,-0.98
COc1ccc(N2C(=O)C3C(c4ccccc4Cl)OC4(C(=O)c5ccccc5C4=O)C3C2=O)cc1 (stereo not given),-0.76
COc1ccc(-c2cn3c4ccccc4nc3n2CCCN2CCOCC2)cc1,3.6*
C/C(=N\Nc1cc(C(F)(F)F)ccn1)c1ccc(Oc2c(Cl)cncc2Cl)cc1,-0.6
O=C(OCCSc1ncccc1[N+](=O)[O-])c1cccc(Cl)c1,-1.3
CCCOC(=O)c1c(NC(=O)Cn2nc([N+](=O)[O-])cc2C)sc2c1CCCC2,4.3*
CC(C)(Oc1ccc(C(C)(C)C)cc1)C(=O)O,-1.4
O=C(c1nc2nc(-c3ccc(Cl)cc3)cc(C(F)(F)F)n2n1)N1CCOCC1,2.8
CN1C(=O)c2cccc3c(S(=O)(=O)NCCCC(=O)O)ccc1c23,0.78
O=C(O)/C=C/C(=O)Nc1ccc(N2CCCCCC2)c(NC(=O)/C=C/C(=O)O)c1,6.7
CCCCn1c(SCC(=O)OC)nc2sc3c(c2c1=O)CCC3,4.3*
O=c1c(-c2nc3ccccc3s2)coc2c(CN3CCCCC3)c(O)ccc12,0.4
COc1ccc(/C(O)=C2/C(=O)C(=O)N(CCc3ccccc3)C2c2ccccc2F)cc1 (stereo not given),-0.52
CCOC(=O)C1=NN(c2ccc(C)cc2)/C(=C/C2=NCCc3cc(OC)c(OC)cc32)S1,4.4*
COC(=O)c1scc(S(=O)(=O)c2ccc(Cl)cc2)c1N,-0.79
O=C(Oc1ccc(F)cc1Cl)c1cc2ccccc2s1,0.94
CC(=O)CSc1ccc(C(F)(F)F)cc1[N+](=O)[O-],-2.8
COc1cc(C2c3c(oc4ccc(Cl)cc4c3=O)C(=O)N2Cc2ccccc2Cl)ccc1O (stereo not given),1.4
ClC1(Cl)CC1CSC1=NCCN1 (stereo not given),-1.5
Cc1cccc(NC(C(=O)O)c2ccccc2)c1 (stereo not given),5.4*
SMILES,Dicer processing
CC(C)(C)NC(=O)Cn1c(=O)oc2ccc(Cl)cc21,-1
CN(C)C(=O)N1CCN(C(=O)c2ccco2)CC1,3.1*
Cc1[nH]c2ccc(Br)cc2c(=O)c1CN1CCCCC1C (stereo not given),2.5
CCn1cc(C(=O)O)c(=O)c2cc(F)c(N3CCNCC3)cc21,-0.24
Cc1ccc(Nc2nc3ccccc3s2)c(C)c1,0.88
NC(=O)c1c(NC(=O)COc2ccccc2Cl)sc2c1CCCC2,-4.1
O=C(CC1SCCNC1=O)Nc1ccc2c(c1)OCO2 (stereo not given),-0.95
O=C1OC(C(F)(F)F)N=C1c1ccccc1 (stereo not given),0.06
Cc1nn(C)c2[nH]c(C(F)(F)F)cc(=O)c12,1.1
O=C(CN1C2=NCCN2c2ccccc21)c1ccc(Cl)cc1,0
COC(=O)C12CCCC(C(N)=O)(CCC1)C2,0.95
